{"source": "PubChem BioAssay"}
{"biological_target": "Torsin-1A (Homo sapiens) (UniProt O14656)", "sequence (O14656 whole entry, looked up)": "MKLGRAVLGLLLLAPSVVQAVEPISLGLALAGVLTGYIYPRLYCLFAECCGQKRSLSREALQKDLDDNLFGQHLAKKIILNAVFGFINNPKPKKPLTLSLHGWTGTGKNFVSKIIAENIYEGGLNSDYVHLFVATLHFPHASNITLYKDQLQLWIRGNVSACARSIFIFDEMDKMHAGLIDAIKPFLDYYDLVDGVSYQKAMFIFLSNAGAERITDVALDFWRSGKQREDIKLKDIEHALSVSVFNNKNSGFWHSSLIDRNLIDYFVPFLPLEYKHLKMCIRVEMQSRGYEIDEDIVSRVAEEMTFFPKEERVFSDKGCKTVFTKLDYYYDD", "experiment": "torsin A binders from cell lysate, primary screen, small-molecule microarray, wild-type, 635/667 nm (AID 1149)", "details": "COS7 hTOR1A-WT lysate, 635 nm fluorescence, higher = more signal"}
{"compound": "CCC(CC)C(O)C1C=CC2C(=O)NC(=O)C2N1Nc1ccc(Cl)cc1Cl", "note": "(stereo not given)", "composite z-score": -0.167}
{"compound": "C=C(CCCC)/C(=C/C[C@@H](OC(=O)c1ccncc1)c1ccc(OCCO)cc1)c1cc(C(=O)OC)ccc1OC", "composite z-score": 0.0383}
{"compound": "CO[C@H]1O[C@H](CO)[C@@H](OC(=O)Nc2cccc(F)c2)[C@H](OC(=O)Nc2ccccc2)[C@@H]1OC(=O)Nc1ccccc1", "composite z-score": 0.434}
{"compound": "C=C(COC)C(=O)CC[C@@H](OC(C)=O)c1ccc(CO)o1", "composite z-score": 0.463}
{"compound": "COC(=O)[C@H](Cc1ccccc1)N1CC2=C[C@@H](C3CC3)n3c(=O)n(C)c(=O)n3[C@H]2[C@@H]1[C@@H](O)Cc1ccccc1", "composite z-score": 0.413}
{"compound": "C=C[C@H](CO[Si](CC)(CC)CC)N(Cc1ccc(OC(C)=O)c(OC)c1)S(=O)(=O)c1ccc(Br)cc1", "composite z-score": 0.837}
{"compound": "C=CCOC(=O)[C@H]1[C@@H]2C(=O)O[C@@H](c3ccccc3)[C@@H](c3ccccc3)N2[C@@H](c2ccc(OCCOC(=O)[C@H]3C[C@H]4C(=O)N[C@@H](CCCCNC(C)=O)C(=O)N4[C@H]3c3ccc(O)cc3)cc2)[C@]12C(=O)Nc1ccc(I)cc12", "composite z-score": 0.807}
{"compound": "CC(C)C(O)C1C=CC2C(=O)NC(=O)C2N1Nc1ccc(Cl)cc1Cl", "note": "(stereo not given)", "composite z-score": 0.41}
{"compound": "COc1ccc([Si](C)(C)[C@H]2[C@H](CCO)O[C@@]3(C(=O)N(Cc4ccc(N(C=O)c5ccccc5)cc4)c4ccccc43)[C@@H]2C)cc1", "composite z-score": -0.498}
{"compound": "CC(C)C(O)C1C=CC2C(=O)N(c3ccccc3)C(=O)C2N1Nc1ccc([N+](=O)[O-])cc1", "note": "(stereo not given)", "composite z-score": 0.0373}
{"compound": "CC(C)C[C@@H]1NC(=O)[C@H](C(C)C)NC(=O)[C@@]23C(=O)N[C@@H](Cc4ccccc4)C2[C@H](C)[C@@]2(C)O[C@H]2C3/C=C/CC/C=C/CNC1=O", "note": "(stereo not given in full)", "composite z-score": 0.356}
{"compound": "CC1(C)[C@@H]2CC(C(O)C3C=CC4C(=O)N(c5ccccc5)C(=O)C4N3Nc3ccc([N+](=O)[O-])cc3)=C[C@H]1C2", "note": "(stereo not given in full)", "composite z-score": 1.18}
{"compound": "COc1ccccc1CN1C(=O)c2ccccc2[C@@]2(Cc3ccccc3N(CC(C)C)C2=O)[C@@H]1c1ccc(CO)cc1", "composite z-score": -0.913}
{"compound": "CC1CC/C=C\\[C@H]2OC34C=CCN(C(C)(C)C)C(=O)[C@H]3N(C(C)CO)C(=O)[C@@H]4C2C(=O)O1", "note": "(stereo not given in full)", "composite z-score": -0.468}
{"compound": "O=C(NCCO)C1=C[C@H](Oc2ccccc2I)[C@@H](O)[C@H](N(Cc2ccco2)C(=O)Cc2ccccc2)C1", "composite z-score": 0.303}
{"compound": "CN(C)CCCC[C@@H]1NC(=O)[C@H]2C[C@@H](C(=O)NCCCCCCN)[C@@H](c3ccc(O)cc3)N2C1=O", "composite z-score": 1.13}
{"compound": "COC(=O)C(CC#Cc1ccc2c(c1)[C@]1(C(=O)N2)[C@H](c2ccc(OCCO)cc2)N2[C@H](c3ccccc3)[C@H](c3ccccc3)OC(=O)[C@H]2[C@@H]1C(=O)N1CCc2cc(OC)c(OC)cc2C1)C(=O)OC", "composite z-score": 0.668}
{"compound": "[N-]=[N+]=Nc1ccccc1[C@H]1OC(c2ccc(OCCCO)cc2)=N[C@@]1(CCS(=O)(=O)c1ccccc1)C(N)=O", "composite z-score": 0.875}
{"compound": "COC(=O)[C@@]1(Cc2ccc(F)cc2)[C@H]2c3cc(C(=O)N(C)C)n(Cc4ccccc4)c3C[C@H]2CN1C(=O)c1ccccc1", "composite z-score": -0.243}
{"compound": "COc1cc(COC(C)=O)ccc1OC(C)=O", "composite z-score": 0.343}
{"compound": "CN1C(=O)C2C=CC(C(O)C#Cc3ccccc3)N(N3CCCCC3)C2C1=O", "note": "(stereo not given)", "composite z-score": 1.27}
{"compound": "NC(=O)NCC#Cc1ccc2c(c1)[C@]1(C(=O)N2)[C@H](C(N)=O)[C@H]2C(=O)O[C@H](c3ccccc3)[C@H](c3ccccc3)N2[C@@H]1c1ccc(O)cc1", "composite z-score": 0.2}
{"compound": "CO[C@H]1O[C@H](CO)[C@@H](OC(=O)Nc2ccc(Oc3ccccc3)cc2)[C@H](OC(=O)Nc2ccc3c(c2)OCO3)[C@H]1OC(=O)Nc1ccc2c(c1)OCO2", "composite z-score": 0.387}
{"compound": "CC(C)NC(=O)[C@@H]1c2ccccc2C(=O)N(C2Cc3ccccc3C2)[C@H]1c1ccc(CO)cc1", "composite z-score": -0.232}
{"compound": "CCCc1cc2c(n1Cc1cc(F)cc(F)c1)C(C)C1CN(C(=O)c3ccccc3)C(C)(C(=O)OC)C21", "note": "(stereo not given)", "composite z-score": 0.361}
{"compound": "[N-]=[N+]=Nc1ccccc1[C@@H]1OC(c2ccc(OCCCO)cc2)=N[C@]1(CCS(=O)(=O)c1ccccc1)C(N)=O", "composite z-score": 0.641}
{"compound": "O=C1c2ccccc2[C@](Cc2ccccc2I)(C(=O)NCCN2CCOCC2)[C@H](c2ccc(CO)cc2)N1Cc1ccccc1Cl", "composite z-score": 0.442}
{"compound": "O=C(N1CCCCC1)[C@]1(Cc2ccccc2)N=C(c2ccc(OCCCO)cc2)O[C@@H]1c1ccccc1", "composite z-score": 1.03}
{"compound": "CC(=O)NCCCC[C@@H]1NC(=O)[C@H]2C[C@@H](C(=O)NCCCCCCNC(=O)CS)[C@@H](c3ccc(O)cc3)N2C1=O", "composite z-score": 0.365}
{"compound": "O=C(CS)NCCCCCCNC(=O)[C@@H]1C[C@@H]2C(=O)NCC(=O)N2[C@@H]1c1cccc(OCCO)c1", "composite z-score": 1.29}
{"compound": "CC[C@@H]1C=C(C(=O)O)[C@H](c2ccc(Br)cc2)N1S(=O)(=O)c1ccc(C)cc1", "composite z-score": 0.297}
{"compound": "CCOC(=O)C[C@H]1[C@H](OC(=O)c2ccccc2-c2ccccc2)[C@@H](NC(=O)CC(C)C)c2cc(OCCCO)ccc2N1C(=O)Cc1ccc(OC)cc1", "composite z-score": 0.0776}
{"compound": "CCCC[C@@H]1C[C@H]1[C@@H](NC(=O)c1cccs1)c1ccc(-c2ccccc2)cc1", "composite z-score": -0.473}
{"compound": "COc1ccc(-c2cc3c(c(-c4ccc(Oc5ccccc5)cc4)n2)[Si](C(C)C)(C(C)C)OC3)cn1", "composite z-score": -0.664}
{"compound": "CC(C)C(=C=CC[C@@H](O)c1ccc(OCCO)cc1)C[C@@H](O)COCc1ccccc1", "composite z-score": -0.372}
